Measurements from PubChem BioAssay (EPA / NIEHS).
Records with an inconclusive call do not appear. The source made the active and inactive calls. How the source made its calls: active means hit-call score of the fitted dose curve at least 0.9, where 1 is the maximum; inconclusive means response in the unintended direction; inactive means score below 0.9.

Legend:
[1] = target: human Retinoic Acid Receptor beta (RARb), RARB (gene 5915) (UniProt P10826); assay: ATG_RARb_TRANS: Attagene TRANS-FACTORIAL HepG2 Assay for human Retinoic Acid Receptor beta (AID 2283004)
Procedure, shortened: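 Transient transfection of HepG2 with multiple reporter units → chemical dosing, 24 h → total RNA isolation → RT with oligo(dT) → reporter-specific PCR, 6-FAM primer extension, HpaI digest → capillary electrophoresis. Positive direction vs DMSO control.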

[2] = target: Peroxisome proliferator-activated receptor gamma (Homo sapiens) (UniProt P37231); assay: ATG_PPARg_TRANS: Attagene TRANS-FACTORIAL HepG2 Assay for human Peroxisome Proliferator-activated Receptor-gamma (PPARg) (AID 2283007)
Procedure, shortened: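 Gain-of-signal endpoint relative to DMSO, derived from reporter mRNA levels quantified by RT-PCR and capillary electrophoresis. Cells were HepG2 transiently expressing a chimeric NR-Gal4 construct with GAL4-UAS reporters, exposed to chemicals for 24 h.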

[3] = target: human RAR-related Orphan Receptor gamma (RORg), RORC (gene 6097) (UniProt P51449); assay: ATG_RORg_TRANS: Attagene TRANS-FACTORIAL HepG2 Assay for human RAR-related Orphan Receptor gamma (RORg) (AID 2283011)
Procedure, shortened: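 First, HepG2 liver cells were transfected with GAL4-UAS-driven reporter constructs and the RORg-Gal4 fusion. Next, they were treated with chemical for 24 h. Finally, reporter mRNA was quantified by RT-PCR and capillary electrophoresis, with upward activity fitted against DMSO.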

[4] = target: Retinoic acid receptor RXR-alpha (Homo sapiens) (UniProt P19793); assay: ATG_RXRa_TRANS: Attagene TRANS-FACTORIAL HepG2 Assay for human Retinoid X Receptor alpha (RXRa) (AID 2283012)
Procedure, shortened: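 Chimeric NR-GAL4 trans-activation in HepG2, 24 h treatment; reporter transcripts quantified by fluorescence on capillary electrophoresis, analysed for upward change from DMSO.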

[5] = target: human Retinoid X Receptor beta (RXRb), RXRB (gene 6257) (UniProt P28702); assay: ATG_RXRb_TRANS: Attagene TRANS-FACTORIAL HepG2 Assay for human Retinoid X Receptor beta (RXRb) (AID 2283013)
Procedure, shortened: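 After a 24 h incubation with test chemical, transfected HepG2 cells carrying NR-Gal4 fusions and GAL4-UAS reporter transcription units yield RNA whose reporter cDNA is FAM-labelled, HpaI-cut and sized by capillary electrophoresis; increases over DMSO are scored.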

[6] = target: human Thyroid Receptor alpha (THRa1), THRA (gene 7067) (UniProt P10827); assay: ATG_THRa1_TRANS: Attagene TRANS-FACTORIAL HepG2 Assay for human Thyroid Receptor alpha (THRa1) (AID 2283014)
Procedure, shortened: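 Reporter transcript induction, read by capillary electrophoresis of 6-FAM-labelled RT-PCR products, reflects activity of a transfected THRa1-Gal4 fusion in HepG2 liver cells. Cells were dosed for 24 h; activity was fitted in the positive direction against DMSO.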

[7] = target: human Vitamin D Receptor (VDR), VDR (gene 7421) (UniProt P11473); assay: ATG_VDR_TRANS: Attagene TRANS-FACTORIAL HepG2 Assay for human Vitamin D Receptor (VDR) (AID 2283022)
Procedure, shortened: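 Steps: transfect HepG2 with GAL4-UAS-driven reporter constructs; dose compounds 24 h; isolate RNA, reverse-transcribe, PCR-amplify with 6-FAM-labelled primer extension and HpaI digestion; quantify fragments by capillary electrophoresis relative to DMSO.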

[8] = target: Retinoic acid receptor alpha (Homo sapiens) (UniProt P10276); assay: ATG_RARa_TRANS: Attagene TRANS-FACTORIAL HepG2 Assay for human Retinoic Acid Receptor alpha (RARa) (AID 2283005);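 on AC50: potency for increased reporter signal meaning RARa activation over DMSO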
Procedure, shortened: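 Reporter transcripts, measured by RT-PCR with fluorescent labeling and capillary electrophoresis after 24 h dosing, reflect activity of an exogenous human RARa–GAL4 fusion in transiently transfected HepG2. Fitted for increase relative to DMSO.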

[9] = target: human Retinoic Acid Receptor gamma (RARg), RARG (gene 5916) (UniProt P13631); assay: ATG_RARg_TRANS: Attagene TRANS-FACTORIAL HepG2 Assay for human Retinoic Acid Receptor gamma (RARg) (AID 2283009)
Procedure, shortened: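 Gain-of-signal relative to DMSO is reported from fluorescent capillary electrophoresis of RT-PCR reporter products. These came from HepG2 cells expressing transfected RARg-GAL4 chimeras with UAS reporters, harvested 24 h after dosing.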

[10] = target: human RAR-related Orphan Receptor beta (RORb), RORB (gene 6096) (UniProt Q92753); assay: ATG_RORb_TRANS: Attagene TRANS-FACTORIAL HepG2 Assay for human RAR-related Orphan Receptor beta (RORb) (AID 2283010)
Procedure, shortened: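 Multiplexed transcription-factor reporter assay: HepG2 cells transiently carrying NR-Gal4/GAL4-UAS constructs, 24 h treatment, mRNA quantified by RT-PCR plus capillary electrophoresis fluorescence; activity scored as induction over DMSO.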

[11] = target: Nuclear receptor subfamily 1 group I member 2 (Homo sapiens) (UniProt O75469); assay: ATG_PXR_TRANS: Attagene TRANS-FACTORIAL HepG2 Assay for human Pregnane X Receptor (PXR) (AID 2283008)
Procedure, shortened: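 Multiplexed TRANS reporter panel in HepG2; this component tracks PXR-Gal4-driven reporter mRNA after 24 h dosing, measured by RT-PCR with capillary electrophoresis fluorescence, fitted against DMSO.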

Measured: AC50

human RAR-related Orphan Receptor beta (RORb), RORB (gene 6096), sequence (Q92753 whole entry, looked up, the tested form may be a part): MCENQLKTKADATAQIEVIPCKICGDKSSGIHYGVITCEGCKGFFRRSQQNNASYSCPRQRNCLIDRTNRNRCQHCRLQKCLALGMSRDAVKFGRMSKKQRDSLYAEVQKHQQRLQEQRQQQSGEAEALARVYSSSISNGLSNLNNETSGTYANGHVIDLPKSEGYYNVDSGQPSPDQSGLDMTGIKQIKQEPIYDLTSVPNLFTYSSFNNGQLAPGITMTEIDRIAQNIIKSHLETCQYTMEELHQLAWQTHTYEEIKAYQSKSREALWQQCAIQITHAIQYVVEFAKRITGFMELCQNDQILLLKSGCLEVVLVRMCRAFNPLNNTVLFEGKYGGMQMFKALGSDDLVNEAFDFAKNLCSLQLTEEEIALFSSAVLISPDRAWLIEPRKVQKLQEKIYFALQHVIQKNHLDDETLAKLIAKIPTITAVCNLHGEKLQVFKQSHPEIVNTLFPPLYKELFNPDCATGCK
human RAR-related Orphan Receptor gamma (RORg), RORC (gene 6097), sequence (P51449 whole entry, looked up, the tested form may be a part): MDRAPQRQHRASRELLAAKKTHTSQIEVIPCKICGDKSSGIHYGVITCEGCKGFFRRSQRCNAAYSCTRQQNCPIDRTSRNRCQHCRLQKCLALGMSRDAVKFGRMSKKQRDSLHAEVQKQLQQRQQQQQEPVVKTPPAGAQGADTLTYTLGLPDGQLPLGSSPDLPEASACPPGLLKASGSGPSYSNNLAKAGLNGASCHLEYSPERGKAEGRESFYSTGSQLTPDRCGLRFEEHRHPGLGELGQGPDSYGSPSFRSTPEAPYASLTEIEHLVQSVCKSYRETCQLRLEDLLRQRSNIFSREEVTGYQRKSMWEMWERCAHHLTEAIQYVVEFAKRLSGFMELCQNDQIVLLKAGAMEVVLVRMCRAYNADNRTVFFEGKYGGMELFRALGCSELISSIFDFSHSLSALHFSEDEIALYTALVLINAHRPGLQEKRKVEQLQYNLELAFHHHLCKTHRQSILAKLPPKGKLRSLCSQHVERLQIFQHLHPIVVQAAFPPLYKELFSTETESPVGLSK
Nuclear receptor subfamily 1 group I member 2 (Homo sapiens), sequence (O75469 whole entry, looked up, the tested form may be a part): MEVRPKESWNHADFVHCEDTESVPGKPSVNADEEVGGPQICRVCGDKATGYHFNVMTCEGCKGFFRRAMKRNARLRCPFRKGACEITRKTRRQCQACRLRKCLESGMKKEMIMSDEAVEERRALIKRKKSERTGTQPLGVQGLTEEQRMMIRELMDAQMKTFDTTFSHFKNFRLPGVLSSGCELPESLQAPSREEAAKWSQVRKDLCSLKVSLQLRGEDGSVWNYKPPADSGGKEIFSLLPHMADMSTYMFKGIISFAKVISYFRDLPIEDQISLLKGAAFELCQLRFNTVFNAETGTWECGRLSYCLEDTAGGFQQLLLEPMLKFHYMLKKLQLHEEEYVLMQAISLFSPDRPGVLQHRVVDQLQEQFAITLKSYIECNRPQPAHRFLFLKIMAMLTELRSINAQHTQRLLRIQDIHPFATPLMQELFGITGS
Peroxisome proliferator-activated receptor gamma (Homo sapiens), sequence (P37231 whole entry, looked up, the tested form may be a part): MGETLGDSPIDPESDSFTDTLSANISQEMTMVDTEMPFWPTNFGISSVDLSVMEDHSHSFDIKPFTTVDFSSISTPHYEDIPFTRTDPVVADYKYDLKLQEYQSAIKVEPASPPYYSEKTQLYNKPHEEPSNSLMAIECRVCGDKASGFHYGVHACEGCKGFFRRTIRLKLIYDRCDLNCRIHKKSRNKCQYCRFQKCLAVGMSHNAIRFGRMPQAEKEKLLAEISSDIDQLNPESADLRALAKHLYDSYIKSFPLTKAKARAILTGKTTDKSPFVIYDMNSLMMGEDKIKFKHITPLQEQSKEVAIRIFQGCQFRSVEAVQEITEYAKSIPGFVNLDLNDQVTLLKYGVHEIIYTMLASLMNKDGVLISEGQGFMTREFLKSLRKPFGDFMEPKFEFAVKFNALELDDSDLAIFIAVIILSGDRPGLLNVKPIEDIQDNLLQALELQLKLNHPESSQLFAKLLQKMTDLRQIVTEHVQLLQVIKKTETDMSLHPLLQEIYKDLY
Retinoic acid receptor RXR-alpha (Homo sapiens), sequence (P19793 whole entry, looked up, the tested form may be a part): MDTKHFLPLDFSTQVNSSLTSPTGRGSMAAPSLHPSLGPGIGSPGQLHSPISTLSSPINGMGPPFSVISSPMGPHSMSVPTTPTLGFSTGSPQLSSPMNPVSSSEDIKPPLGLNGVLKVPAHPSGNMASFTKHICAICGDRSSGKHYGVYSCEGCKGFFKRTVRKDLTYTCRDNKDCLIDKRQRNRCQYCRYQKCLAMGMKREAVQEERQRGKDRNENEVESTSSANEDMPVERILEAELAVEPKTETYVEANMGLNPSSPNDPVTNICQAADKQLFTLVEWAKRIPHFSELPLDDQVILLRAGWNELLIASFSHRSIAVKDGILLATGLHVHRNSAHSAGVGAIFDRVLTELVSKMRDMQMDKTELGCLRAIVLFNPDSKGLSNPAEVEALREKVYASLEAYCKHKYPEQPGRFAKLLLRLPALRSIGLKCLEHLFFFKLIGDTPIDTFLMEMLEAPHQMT
human Retinoid X Receptor beta (RXRb), RXRB (gene 6257), sequence (P28702 whole entry, looked up, the tested form may be a part): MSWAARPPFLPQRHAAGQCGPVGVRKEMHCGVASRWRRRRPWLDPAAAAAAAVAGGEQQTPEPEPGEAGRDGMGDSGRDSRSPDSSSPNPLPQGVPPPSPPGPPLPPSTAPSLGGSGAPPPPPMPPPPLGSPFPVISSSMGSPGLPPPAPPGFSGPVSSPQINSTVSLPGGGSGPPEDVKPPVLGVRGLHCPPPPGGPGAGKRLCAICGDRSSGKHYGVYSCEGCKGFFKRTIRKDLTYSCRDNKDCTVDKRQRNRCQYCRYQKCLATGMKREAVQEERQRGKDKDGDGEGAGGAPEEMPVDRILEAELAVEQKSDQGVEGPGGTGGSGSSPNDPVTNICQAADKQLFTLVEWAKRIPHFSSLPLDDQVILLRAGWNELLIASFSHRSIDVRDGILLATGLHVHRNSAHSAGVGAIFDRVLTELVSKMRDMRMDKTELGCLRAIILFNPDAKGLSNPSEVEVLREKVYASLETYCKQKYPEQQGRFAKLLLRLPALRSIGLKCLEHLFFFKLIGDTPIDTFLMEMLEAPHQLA
human Thyroid Receptor alpha (THRa1), THRA (gene 7067), sequence (P10827 whole entry, looked up, the tested form may be a part): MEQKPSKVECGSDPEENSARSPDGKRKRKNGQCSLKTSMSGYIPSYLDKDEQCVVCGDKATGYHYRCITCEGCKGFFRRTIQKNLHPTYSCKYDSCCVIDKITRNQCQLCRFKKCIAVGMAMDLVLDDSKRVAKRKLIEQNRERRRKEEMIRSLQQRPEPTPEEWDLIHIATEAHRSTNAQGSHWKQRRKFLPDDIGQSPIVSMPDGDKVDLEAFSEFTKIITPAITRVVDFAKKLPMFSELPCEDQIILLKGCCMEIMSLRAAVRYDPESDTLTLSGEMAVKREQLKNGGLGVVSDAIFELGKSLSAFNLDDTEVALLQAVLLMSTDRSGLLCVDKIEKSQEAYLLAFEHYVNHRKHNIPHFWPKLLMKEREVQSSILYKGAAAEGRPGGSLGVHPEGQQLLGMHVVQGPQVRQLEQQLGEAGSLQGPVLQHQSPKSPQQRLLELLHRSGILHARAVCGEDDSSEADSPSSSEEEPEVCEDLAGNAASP
human Retinoic Acid Receptor beta (RARb), RARB (gene 5915), sequence (P10826 whole entry, looked up): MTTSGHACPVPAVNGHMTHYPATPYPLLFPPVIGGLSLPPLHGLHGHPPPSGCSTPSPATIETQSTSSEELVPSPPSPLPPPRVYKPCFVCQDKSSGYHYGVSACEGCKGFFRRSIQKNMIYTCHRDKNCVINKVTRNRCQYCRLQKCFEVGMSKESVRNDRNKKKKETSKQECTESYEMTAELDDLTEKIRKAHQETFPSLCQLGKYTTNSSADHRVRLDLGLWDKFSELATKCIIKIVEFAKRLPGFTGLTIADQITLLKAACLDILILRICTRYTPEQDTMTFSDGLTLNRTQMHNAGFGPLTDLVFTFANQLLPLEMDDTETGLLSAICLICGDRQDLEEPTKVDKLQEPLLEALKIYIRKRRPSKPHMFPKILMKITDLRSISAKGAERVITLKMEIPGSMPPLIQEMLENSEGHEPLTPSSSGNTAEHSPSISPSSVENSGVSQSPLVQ
human Retinoic Acid Receptor gamma (RARg), RARG (gene 5916), sequence (P13631 whole entry, looked up, the tested form may be a part): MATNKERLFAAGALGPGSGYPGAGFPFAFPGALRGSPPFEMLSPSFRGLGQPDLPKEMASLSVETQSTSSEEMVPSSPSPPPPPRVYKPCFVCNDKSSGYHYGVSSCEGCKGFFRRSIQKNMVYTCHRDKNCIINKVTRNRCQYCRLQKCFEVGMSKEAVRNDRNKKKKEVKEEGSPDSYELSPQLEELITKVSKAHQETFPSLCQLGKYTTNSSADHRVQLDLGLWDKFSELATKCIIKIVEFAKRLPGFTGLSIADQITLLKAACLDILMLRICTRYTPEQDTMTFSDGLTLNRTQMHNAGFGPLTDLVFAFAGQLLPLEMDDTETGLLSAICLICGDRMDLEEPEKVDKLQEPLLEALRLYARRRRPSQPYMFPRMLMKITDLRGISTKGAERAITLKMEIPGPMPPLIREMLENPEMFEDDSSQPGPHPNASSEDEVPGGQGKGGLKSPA
human Vitamin D Receptor (VDR), VDR (gene 7421), sequence (P11473 whole entry, looked up, the tested form may be a part): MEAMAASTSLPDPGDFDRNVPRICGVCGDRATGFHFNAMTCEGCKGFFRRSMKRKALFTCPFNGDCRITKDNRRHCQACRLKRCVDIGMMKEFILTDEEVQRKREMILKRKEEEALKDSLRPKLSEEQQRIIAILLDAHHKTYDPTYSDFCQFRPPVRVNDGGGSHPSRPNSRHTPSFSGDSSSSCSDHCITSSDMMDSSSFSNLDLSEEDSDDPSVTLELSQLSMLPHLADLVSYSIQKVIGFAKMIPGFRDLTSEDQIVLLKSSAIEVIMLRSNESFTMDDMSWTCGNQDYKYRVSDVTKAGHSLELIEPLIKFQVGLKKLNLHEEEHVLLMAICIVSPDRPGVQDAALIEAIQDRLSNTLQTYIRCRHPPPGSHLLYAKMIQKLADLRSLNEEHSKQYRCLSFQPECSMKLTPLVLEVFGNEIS

ClCc1ccccc1CCl
active: [2] 2.49 µM | [4] 57.4 µM
inactive: [1] | [3] | [5] | [6] | [7]

OC[C@@H](O)[C@H]1O[C@@H]2O[C@H](C(Cl)(Cl)Cl)O[C@@H]2[C@H]1O
inactive: [1] | [8] | [2] | [9] | [10] | [5]

OC[P+](CO)(CO)CO
inactive: [1] | [2] | [9] | [4] | [6]

C1CCC(C2CCCCC2)CC1
inactive: [1] | [10] | [3] | [4] | [6]
active: [5] 66.1 µM

CCOC(=O)Cc1ccccc1
inactive: [1] | [2] | [10] | [4] | [6] | [7]

Cc1cccc(C)c1NC(=O)CN1CCCC1=O
inactive: [1] | [2] | [11] | [4]

FC(F)OCC(F)(F)C(F)(F)F
inactive: [1] | [11] | [4] | [5]

C=CC(F)(C(F)(F)F)C(F)(F)C(F)(F)F (stereo not drawn)
inactive: [1] | [8] | [2] | [9] | [4] | [5] | [7]

O=CCCl
inactive: [1] | [8] | [2] | [9] | [4] | [5] | [6] | [7]

O=C(Cl)OCCOCCOC(=O)Cl
inactive: [1] | [2] | [11] | [10] | [5] | [6]

O=C1c2ccccc2C(=O)C1C(=O)C(c1ccccc1)c1ccc(Cl)cc1 (stereo not drawn)
active: [8] 26.1 µM | [2] 3.11 µM | [6] 7.69 µM
inactive: [1] | [9] | [10] | [4] | [5] | [7]

CC(C)(C1CCC(O)CC1)C1CCC(O)CC1 (stereo not drawn)
inactive: [1] | [4] | [5] | [7]

COCCl
inactive: [1] | [2] | [11] | [3] | [4] | [6] | [7]

C1CN2CCN1CC2
inactive: [1] | [11] | [10] | [3] | [4] | [6]

O=C(O)c1cc(I)cc(I)c1I
inactive: [1] | [11] | [4] | [6]

BrCCCCBr
inactive: [1] | [2] | [3] | [5] | [6]

Cl[C@H]1OCCO[C@@H]1Cl
inactive: [1] | [2] | [11] | [9] | [10] | [3] | [4] | [5] | [6]

Cc1cc(Cl)ccc1OCCCC(=O)O
active: [2] 61.5 µM | [5] 27.7 µM
inactive: [1] | [8] | [9] | [3] | [4] | [6] | [7]

N#Cc1ccccc1N
inactive: [1] | [8] | [11] | [10] | [3] | [6]

CCOc1ccc(N)cc1
inactive: [1] | [6] | [7]

O=C=Nc1ccc(Cl)cc1
inactive: [1] | [2] | [11] | [3] | [5] | [6] | [7]

c1ccc2c(c1)Oc1ccccc1O2
inactive: [1] | [11] | [10] | [3] | [4] | [5] | [7]

CCCCOP(=O)(CCCC)OCCCC
inactive: [1] | [10] | [4] | [6]
active: [2] 38.4 µM | [11] 8.52 µM

N#Cc1ccncc1
inactive: [1] | [8] | [9] | [10] | [4] | [5] | [6]

COc1ccc([N+](=O)[O-])cc1O
inactive: [1] | [2] | [9] | [10] | [5] | [6]

CCCCCCCCCCCCCl
active: [5] 65.2 µM
inactive: [8] | [2] | [11] | [3] | [6] | [7]

O=C1C[C@@H]2OCC=C3CN4CC[C@]56c7ccccc7N1[C@H]5[C@H]2[C@H]3C[C@H]46
inactive: [2] | [11] | [9] | [4] | [6]

O=C(Nc1ccc(Br)cc1)c1cc(Br)cc(Br)c1O
inactive: [8] | [9] | [10] | [6] | [7]
active: [2] 11.7 µM | [11] 4.69 µM
